# Source: PubChem BioAssay (The Scripps Research Institute Molecular Screening Center)
# Most compounds without a hit are left out; they make up all but 3.5% or so of the library.
# FBW7 activator = activators of human E3 ligase FBW7 | 650,000 tested, 0.13% active | AID 1259310 | Q969H0 | normalized activity (activation), % at 26.1 µM | AlphaScreen FBW7–phospho-cyclin E peptide binding, activator screen; in the data active = normalized activity above about 1.9%;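 also: purified mutant Fbw7 with reduced substrate affinity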
# TEAD-YAP inh = TEAD-YAP interaction inhibition | 640,000 tested, 1.4% active | HEK-TIYL cells, TEAD-Gal4/YAP UAS-luciferase luminescence | inhibition, % at 9.12 µM; in the data active = inhibition above about 32%
# GPR151 activ = activators of human GPR151; PathHunter beta-arrestin GPR151 cells, luminescence; activation, % at 11.2 µM; 650,000 tested, 1% active; in the data active = activation above about 4.9%
# MITF inh = human MITF inhibition, primary screen. O75030. AlphaScreen MITF homodimerization, bead proximity signal. inhibition, % at 2.6 µM. 650,000 tested, 0.91% active. AID 1259374; in the data active = inhibition above about 50%
# A number is an active result; 0 = inactive.
SMILES,FBW7 activator,TEAD-YAP inh,GPR151 activ,MITF inh
N#Cc1cc(-c2ccnc(Nc3ccc(-n4cnc(N5CCC(O)CC5)n4)cc3)n2)ccc1N1CCC(O)CC1,0,49.9,0,0
COc1ccc(NC(=O)c2cc(-c3cccc(O)c3)on2)cc1,0,0,0,0
COc1ccc(OCC(=O)N2c3ccccc3Sc3ccc(Cl)cc32)cc1,0,0,0,0
CN1CCN(c2ncn(-c3ccc(Nc4nccc(-c5cc(C#N)cc(N6CCCC(O)C6)c5)n4)cc3)n2)CC1 (stereo not given),0,62,0,0
CN(CC(=O)NC1CCCCCC1)c1nnc(N2CCCC2=O)s1,0,0,0,0
CCN1CCN(CCCOc2ccccc2F)CC1,0,0,0,0
Nc1c(C(=O)N2CCOCC2)sc2nc3c(cc12)CCCCC3,0,87,0,0
Cc1ccc(C(C)C)c(OCC(O)Cn2c(C)nc3ccccc32)c1 (stereo not given),0,50,0,0
CCOc1cc(/C=N\NC(=O)CNC(=O)C(c2ccccc2)c2ccccc2)ccc1O,0,0,0,0
CCc1cccc(OCC(=O)Nc2ccc3c(c2)OCO3)c1,0,0,0,0
CCc1ccc(S(=O)(=O)N(C(=O)c2ccncc2)c2ccc3oc(C)c(C(C)=O)c3c2)cc1,0,0,0,0
COC(=O)CC(NC1C(=O)c2ccccc2C(=O)C1Cl)C(=O)OC (stereo not given),0,0,0,0
CC(=O)Nc1ccc(Nc2nc(Nc3ccc4ncccc4c3)nc3c2ncn3C(C)C)cc1,0,36,0,0
COc1ccc(C2CC(=O)C=C(Nc3cc(Cl)ccc3O)C2)cc1 (stereo not given),2.1,0,0,0
CCOC(=O)N1CCc2c(sc(NC(=O)/C=C/c3cccs3)c2C#N)C1,0,49.1,0,0
COc1ccc(-n2nc(C(=O)NCC(=O)NCCc3ccc(OC)c(OC)c3)c3ccccc3c2=O)cc1,0,0,0,0
Cc1cc2nc3c(=O)[nH]c(=O)[nH]c3nc2cc1N,0,0,0,0
CC(=O)c1cccc(NC(=O)C(Sc2nnc(-c3ccncc3)n2C)c2ccccc2)c1 (stereo not given),0,0,0,0
CCS(=O)(=O)N1CCN(Cc2ccc(OC)c(OCc3ccccc3)c2)CC1,0,0,0,0
COc1ccccc1NC(=O)Cn1c(C)nc2ccccc21,0,35,0,0
CC(C)N(CCNc1nc(Nc2ccc(-n3ccnc3)cc2)nc2c1ncn2C(C)C)C(C)C,0,60,0,0
c1ccc(Oc2cccc(CN3CCSCC3)c2)cc1,0,0,0,0
CNC(=O)c1cc(F)ccc1Nc1cc(Nc2ccc(NC(C)=O)cc2)ncc1C(F)(F)F,0,38,0,0
Cc1oc2c(c1C(=O)O)C(=O)c1ccccc1C2=O,0,0,0,0
Cc1ccc(C(=O)Nc2cccc(OC(=O)c3cc(S(=O)(=O)N4CCOCC4)ccc3Cl)c2)cc1,0,82.7,0,0
SMILES,FBW7 activator,TEAD-YAP inh,GPR151 activ,MITF inh
CNC(=O)[C@@H]1C[C@H](NCc2ccc(C(=O)OC)cc2)CN1Cc1cccc2ccccc12,0,0,0,0
COc1ccc(OC)c([C@@H]2Nc3ccc(C(=O)O)cc3[C@@H]3C=CC[C@@H]32)c1,0,0,0,0
CC(C)N(CCNc1nc(Nc2ccccn2)nc2c1ncn2C(C)C)C(C)C,0,43,0,0
C#CCn1cnc2c(cnn2-c2ccc(C)cc2C)c1=O,0,0,0,0
COc1cc(C(=O)NN=C2CCN(Cc3ccccc3)CC2)cc(OC)c1OC,0,70.3,0,0
CN1CCCc2cc(CCNS(=O)(=O)c3ccc4c(c3)OCCO4)ccc21,0,0,0,0
Cc1ccc(Nc2nc(-c3c(C)nc4cc(C)ccn34)cs2)c(C)c1,0,42,0,0
CCOc1ccc2nc(SCC(=O)Nc3ccc(NC(C)=O)cc3)sc2c1,0,0,0,0
Cc1ccc(C2(c3ccc(C)o3)C(=O)Nc3ccccc32)o1,0,0,0,0
CC(C)(C)NC(=O)c1ccc(C(C)(C)C)cc1,0,0,0,0
C=CCn1c(-c2cc3ccccc3o2)n[nH]c1=S,0,0,0,0
Cc1cc(NS(=O)(=O)c2ccc(NC(=O)CCCOc3ccc(Cl)cc3)cc2)no1,2.9,0,0,0
CCn1c(=O)cc(SCC(=O)NC(C)C)c2ccccc21,0,0,0,0
COc1ccc(CCNC(=O)CSc2nc3ccc(Br)cc3c3nc4ccccc4n23)cc1OC,1.9,0,0,0
Oc1cccc(-c2cnc3c(Nc4ccccc4)nccn23)c1,0,0,0,0
COc1ccc(O)c(/C=N/NC(=O)/C(=C\c2cccs2)NC(=O)c2ccccc2)c1,0,58,0,0
CNC(=O)c1ccccc1Nc1cc(Nc2ccc(C(=O)N(C)C)cc2C)ncc1C(F)(F)F,0,73,0,0
CSCC(=O)N1CCC(Oc2cccc(C(=O)NCc3ccccc3)c2)CC1,0,0,0,0
NC(=O)c1cc([N+](=O)[O-])ccc1N1CCOCC1,0,0,0,0
O=C(Nc1ccc(Br)cc1)c1ccc(F)c(S(=O)(=O)NC2CCCCCC2)c1,0,40,0,0
CCOC(=O)CC(=O)CSc1nc(N)c2c3c(sc2n1)CCCC3,0,0,0,0
CCN(CC)S(=O)(=O)c1cccc(C(=O)Nc2nc(COc3ccccc3)cs2)c1,0,32,0,0
COc1cc(NC(=O)c2cncc(-c3cccs3)c2)cc(OC)c1OC,0,39,0,0
COc1cc(-c2c3cc(O)c(=O)cc-3oc3cc(O)c(O)cc23)cc(Cl)c1OC,0,0,0,98
COc1cc(NC(=O)c2cccc(-n3cc(NC(=O)CN4CCOCC4)cn3)c2)cc(OC)c1OC,0,0,0,0
SMILES,FBW7 activator,TEAD-YAP inh,GPR151 activ,MITF inh
c1ccc(Nc2nccn3c(-c4ccco4)cnc23)cc1,0,44.0,0,0
COc1ccc(NC(=O)/C(Cl)=C\c2ccccc2)cc1,0,45.1,0,0
COc1ccc(CNC(=O)Cc2ccc(-n3cccc3)cc2)cc1,0,45,0,0
COc1ccc(Br)cc1CN1CCN(Cc2c[nH]c3ccccc23)CC1,0,0,0,0
COc1ccc(N(C)S(=O)(=O)c2cc(Br)cc3c2N(C(C)=O)CC3)c(OC)c1,0,56.1,0,0
COc1ccc(N2CCN(C(=O)c3sc4nc5ccc(OC)cc5cc4c3N)CC2)cc1,0,0,0,69.5
COc1cccc(C2=Nn3c(nnc3-c3ccccc3)SC2)c1,0,0,0,0
CCCC(=O)NC(c1ccc(SC)cc1)c1ccc2cccnc2c1O (stereo not given),0,82.3,0,0
